Assay results taken from PubChem BioAssay AID1745849 (National Center for Advancing Translational Sciences (NCATS), 2022).
The whole screen tested about 2,100 compounds, of which about 320 (15%) were called active. Roughly 52% stayed inconclusive and do not appear here. The list shows a part of the results. Unmarked numbers belong to inactive results. The call rests on the fitted dose curve; in most records, active means well fitted cell-killing curve with a large enough effect; inconclusive means small, poorly fitted or top-dose-only effect, or effect the other way; inactive means flat fitted curve, though single readings scatter.

experiment: Viability Counterscreen for CMV-Luciferase Assay of Inhibitors of ATXN expression; conditions: HEK-293 CMV-luciferase cells viability, protease fluorescence, 24 h; activity change, negative = cytotoxicity: at the top concentration; further: nearly all actives have a fitted effect of over 55% in size
Summary of the method: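 HEK-293 cells stably expressing CMV-luciferase, treated 24 hr at 37 °C with compounds (several concentrations). Viability by Gly-Phe-AFC fluorescence (25 uM final, 30 min); reporter by SteadyGlo luminescence after 5 min.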
On the % scale 0 is the no-effect control and ±100 the full control effect; potency means the concentration at half of the fitted maximal effect.

First: O=C(Nc1ccc(NC(=O)c2cccs2)cc1)c1ccc2c(c1)OCO2
Second: CCN(CC)CCNC(=O)c1ccc(NC(=O)Cc2cccc3ccccc23)cc1
The “activity change, negative = cytotoxicity” value of the first is higher: -1.89% for the first, -15.6% for the second.

Compared with `O=C(N/N=C/c1ccccc1O)c1cccc(C(F)(F)F)c1`, `Cc1cccc(OCCn2cc(/C=N/NC(=O)c3ccncc3)c3ccccc32)c1` is lower in “activity change, negative = cytotoxicity” value: -7.41% for the first, -14.6% for the second.

First: O=C(N/N=C/c1cc(Cl)cc([N+](=O)[O-])c1O)c1cccc(S(=O)(=O)N2CCOCC2)c1
Second: CC1CCCCN1S(=O)(=O)c1ccc(C(=O)Nc2nnc(-c3ccccc3Cl)o2)cc1 (centres undefined)
The “activity change, negative = cytotoxicity” value of the first is lower: -29.7% for the first, -13.6% for the second.

Compared with `Cn1c(S(=O)(=O)c2ccc([N+](=O)[O-])cc2)nc(Br)c1Br`, `C/C(=N\NC(=O)C(C)n1nc(C)c([N+](=O)[O-])c1C)c1ccccc1O` (centres undefined) is lower in “activity change, negative = cytotoxicity” value: -1.8% for the first, -26.8% for the second.

Compared with `CC(C)C[C@H](NC(=O)c1[nH]cnc1C(=O)Nc1ccc(CNC(=O)OC(C)(C)C)cc1)C(=O)OCc1ccccc1`, `COc1ccc(CC(N)c2csc(Nc3ccc(C(=O)c4ccccc4)cc3)n2)cc1` (centres undefined) is lower in “activity change, negative = cytotoxicity” value: -11% for the first, -18.3% for the second.

First: CCN(Cc1ccccc1)S(=O)(=O)c1ccc(C(=O)Nc2nnc(C3CC3)o2)cc1
Second: COC(=O)c1ccc(C(=O)Nc2cc(Cl)ccc2Cl)cc1NC(=O)c1ccc(N(C)C)cc1
The “activity change, negative = cytotoxicity” value of the first is lower: -9.39% for the first, 10.5% for the second.

Going from `O=C1CCCC(O)=C1C=NCc1ccccc1` to `Cc1cc(C(=O)CN2C(=O)c3ccccc3S2(=O)=O)c(C)n1C(C)C`, the “activity change, negative = cytotoxicity” value rises from 6.84% to 10.8%.

Going from `CN1CCN(C2Cc3cc(Cl)ccc3Sc3cc(F)ccc32)CC1` (centres undefined) to `COc1ccc2nc(C)cc(NCc3ccc(F)cc3)c2c1`, the “activity change, negative = cytotoxicity” value rises from -18.4% to 29.7%.

Compared with `Cc1cccc(OCCCC(=O)Nc2nccs2)c1`, `NC(=O)c1cccc(Nc2nc(C(N)Cc3ccc(C(F)(F)F)cc3)cs2)n1` (centres undefined) is lower in “activity change, negative = cytotoxicity” value: 7.55% for the first, -20.1% for the second.

Going from `O=C(/C=C/c1ccc(Cl)cc1)Nc1ccc(CN2CCOCC2)cc1` to `COc1ccc(CCn2c(C)cc(C(=O)CSc3nc(N)cc(=O)[nH]3)c2C)cc1`, the “activity change, negative = cytotoxicity” value falls from -4.76% to -9.76%.

In the case of `Cc1cc(C2=NNC(=NC3CC3)SC2)c(C)n1-c1ccccc1F`, the “activity change, negative = cytotoxicity” value is reported as -27.9%.

Compared with `Cc1ncc(CO)c(/C=N/NC(=O)c2cccc(S(=O)(=O)N3CCCC3)c2)c1O`, `Cc1ccc(OCCn2cc(/C=N/NC(=O)c3ccncc3)c3ccccc32)cc1` is lower in “activity change, negative = cytotoxicity” value: 29.5% [at 57.5 µM] for the first, -6.17% [at 57.5 µM] for the second.

Going from `CCc1noc(C)c1C(=O)N1CCSC1=Nc1cccc(Cl)c1C` to `CCc1c(C)nc2ncnn2c1N1CCC(C(=O)Nc2ccc(C)cc2)CC1`, the “activity change, negative = cytotoxicity” value rises from -14.3% [at 57.5 µM] to 10.1% [at 57.5 µM].

Going from `CCC(C)(C)c1ccc(Oc2ccc(N)cc2)cc1` to `CN(CCOc1ccc(Br)cc1)CC(O)COc1ccc(C#N)cc1` (centres undefined), the “activity change, negative = cytotoxicity” value falls from 26.6% [at 57.5 µM] to 19.3% [at 57.5 µM].

Compared with `NNC(=O)c1sc2cc(C(F)(F)F)cnc2c1-c1cccs1`, `CCc1ccc(C(O)c2ncc(-c3cccc(C(F)(F)F)c3)[nH]2)cc1` (centres undefined) is higher in “activity change, negative = cytotoxicity” value: -26.2% [at 57.5 µM] for the first, -1.52% [at 57.5 µM] for the second.

First: NNc1ncnc2sc3c(c12)CCC3
Second: Cc1nc2cc(NC(=O)CSc3nc4c(C)cccc4cc3C#N)ccc2s1
The “activity change, negative = cytotoxicity” value of the first is lower: -10.3% [at 57.5 µM] for the first, -1.01% [at 57.5 µM] for the second.

Compared with `Clc1c(Cl)c(Cl)c2n[nH]nc2c1Cl`, `Cc1ccccc1N1CCN(Cc2c[nH]c3ccccc23)CC1` is lower in “activity change, negative = cytotoxicity” value: 14.6% [at 57.5 µM] for the first, -24.1% [at 57.5 µM] for the second.

First: O=C(CNC(=O)c1cccc(F)c1)N/N=C/c1cc(Br)ccc1OC(=O)/C=C/c1ccco1
Second: CN1C(=O)/C(=C/c2ccccc2F)Sc2ccc(C(=O)N3CCCC3)cc21
The “activity change, negative = cytotoxicity” value of the first is higher: 13.1% [at 57.5 µM] for the first, -30% [at 57.5 µM] for the second.

First: CC1(C)Cc2c(ccc3ccccc23)C2=C(C(=O)N3CCCC3)C(=O)C(=O)N21
Second: COc1cc2c(C(=O)N3CCOCC3)c(CSc3ccccc3)n(C)c2cc1Br
The “activity change, negative = cytotoxicity” value of the first is higher: 11.3% [at 57.5 µM] for the first, 3.39% [at 57.5 µM] for the second.

With `COc1ccccc1NS(=O)(=O)c1cccc(C(=O)N/N=C/c2ccc([N+](=O)[O-])o2)c1` the Potency was 10 µM (active).
For `O=[N+]([O-])c1ccc(/C=N/N=C/c2ccc([N+](=O)[O-])o2)o1`, the Potency was 4.47 µM (active).
With `O=C(N/N=C/c1ccc([N+](=O)[O-])o1)c1ccc2c(c1)OCO2` the Potency was 17.8 µM (active).
With `O=C(Nc1nnc(C2CC2)o1)c1ccc(S(=O)(=O)N2CCCc3ccccc32)cc1` the Potency was 11.2 µM (active).
For `Cc1cccc(/C=C/C(=O)c2ccc([N+](=O)[O-])o2)c1`, the Potency was 3.16 µM (active).
For `COc1ccc2c(c1)CC(N1CCN(C)CC1)c1cc(OC)ccc1S2` (centres undefined), the Potency was 28.2 µM (active).
In the case of `CCN(CC)CCNc1ccc(CO)c2sc3ccccc3c(=O)c12`, the Potency is reported as 25.1 µM (active).
With `O=c1c2ccccc2sc2c(CO)ccc(NCCN3CCCCC3)c12` the Potency was 25.1 µM (active).
In the case of `Cc1ccc(C(C)C)c(OCc2ccc(C(=O)N/N=C/c3cccc(O)c3O)cc2)c1`, the Potency is reported as 3.98 µM (active).
With `Cc1cccc(N=C2NN=C(c3c(C)[nH]c4ccccc34)CS2)c1` the Potency was 25.1 µM (active).
With `CN(Cc1ccccc1)C(=O)c1ccc(Nc2nc(C(N)Cc3ccccc3)cs2)nc1` (centres undefined) the Potency was 10 µM (active).
With `COc1ccc(CNc2ncnc3c2[nH]c2ccccc23)cc1` the Potency was 14.1 µM (active).
